Sampled rows, rich in hits. Any-hit rate of the full collection: about 2.3%.
M1 ag: human M1 muscarinic receptor agonism; P11229; CHO-K1 hM1, Fluo-8 calcium fluorescence, agonist mode; 0% DMSO, 100% acetylcholine EC100; activation, % at 3 µM; hit rate 0.33% among 360,000;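 active means activation above the run's mean compound activation plus 3 SD, cut at about 16% in these data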;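 further: peak over basal fluorescence ratio within a 140 s kinetic read after compound addition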
Target sequence (P11229 whole entry, looked up): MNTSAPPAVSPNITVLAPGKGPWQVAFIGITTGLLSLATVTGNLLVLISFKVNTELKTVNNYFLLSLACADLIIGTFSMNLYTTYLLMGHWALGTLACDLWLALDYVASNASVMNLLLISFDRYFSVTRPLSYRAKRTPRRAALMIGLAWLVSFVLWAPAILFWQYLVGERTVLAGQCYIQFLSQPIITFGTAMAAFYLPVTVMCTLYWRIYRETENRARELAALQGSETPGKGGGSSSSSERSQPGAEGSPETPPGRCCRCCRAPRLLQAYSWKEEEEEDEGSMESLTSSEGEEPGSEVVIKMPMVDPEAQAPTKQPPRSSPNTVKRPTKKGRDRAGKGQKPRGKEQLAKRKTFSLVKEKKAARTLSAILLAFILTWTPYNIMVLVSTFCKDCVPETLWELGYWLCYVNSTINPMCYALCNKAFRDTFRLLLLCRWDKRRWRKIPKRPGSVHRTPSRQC
M1 ag parental: counter-screen for M1 agonists: effect in parental CHO-K1 cells | Fluo-8 calcium fluorescence; scaled to maximal ATP response, vehicle zero | activation, % at 3 µM | hit rate 0.48% among 360,000 | AID 602248; in the data active means activation above about 15%;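 further: untransfected CHO-K1 host cells lacking M1 receptor as counterscreen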
M1 antag: antagonists of human M1 muscarinic receptor; P11229; CHO-K1 hM1, Fluo-8 calcium fluorescence, ACh EC80 antagonist; inhibition, % at 3 µM; hit rate 1.3% among 360,000;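 active means percent inhibition above its own plate's cutoff, namely the mean of that plate's compound wells plus 3 SD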;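 further: peak over basal fluorescence ratio during 140 s after agonist addition; 0% = ACh EC80 plus DMSO and 100% = DMSO alone without agonist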
CHO-K1 Ca antag: counter-screen for M1 antagonists: effect in parental CHO-K1 cells. ATP-induced calcium, Fluo-8 fluorescence. inhibition, % at 3 µM. hit rate 0.6% among 360,000. AID 602250;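 active means inhibition above a per-plate cutoff, the plate's mean sample inhibition plus 3 SD, cut at about 24% in these data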;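 further: 0% = DMSO plus EC80 ATP and 100% = DMSO alone without ATP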
M1 PAM: positive allosteric modulators of human M1 muscarinic receptor; CHO-K1 hM1, Fluo-8 calcium fluorescence, ACh EC20; 0% = ACh EC20, 100% = maximal ACh; AID 588819; activation, % at 3 µM; P11229; hit rate 0.088% among 360,000; in the data active means activation above about 19%, passing the limit was not always enough
CHO-K1 Ca PAM: counter-screen for M1 PAMs: effect in parental CHO-K1 cells | activation, % at 3 µM | AID 602247 | ATP EC20, Fluo-8 calcium fluorescence; 0% at ATP EC20, 100% at ATP max | hit rate 0.02% among 360,000;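 active means activation above the run cutoff, the mean activation of all test compounds plus 3 SD, cut at about 40% in these data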;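 further: peak over basal fluorescence ratio in a 140 s read after ATP addition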
An asterisk follows results filed as active.

Results for O=C(Cn1ncc2c([nH]c3ccccc32)c1=O)N1CCN(c2ccccn2)CC1 ?
M1 ag: 6.3; M1 ag parental: 0.1; M1 antag: -2.0; CHO-K1 Ca antag: 2.7; M1 PAM: 12.3; CHO-K1 Ca PAM: -8.8

What do the screens show for `CSc1nc(N)nc(SCC(=O)Nc2ccc(Cl)cc2)c1C#N`?
M1 ag: 2.3; M1 ag parental: 7.1; M1 antag: 5.9; CHO-K1 Ca antag: 0.2; M1 PAM: -1.3; CHO-K1 Ca PAM: 2.3

Results for COc1ccc(-c2cc(C(=O)Nc3cccc(S(=O)(=O)NCc4ccco4)c3)c3ccccc3n2)cc1OC ?
M1 ag: -1.1; M1 ag parental: 6.9; M1 antag: 40.6*; CHO-K1 Ca antag: -8.4; M1 PAM: -13.3; CHO-K1 Ca PAM: -4.1

What do the screens show for `COc1ccc(S(=O)(=O)NCCC(=O)N2CCCN(C)CC2)cc1`?
M1 ag: -5.7; M1 ag parental: 0.1; M1 antag: 1.1; CHO-K1 Ca antag: -18.7; M1 PAM: 5.1; CHO-K1 Ca PAM: 2.6

Results for COC(=O)c1ccc(OC(=O)CN2C(=O)c3ccccc3C2=O)cc1 ?
M1 ag: -2.0; M1 ag parental: 4.7; M1 antag: -5.2; CHO-K1 Ca antag: -11.9; M1 PAM: 9.5; CHO-K1 Ca PAM: 29.3

Results for COCCCNc1nc(N)c([N+](=O)[O-])c(NCc2ccccc2)n1 ?
M1 ag: 2.3; M1 ag parental: 3.9; M1 antag: 3.0; CHO-K1 Ca antag: -18.8; M1 PAM: -3.1; CHO-K1 Ca PAM: 9.4

How did CC[N+]1(CC(O)COC2CC(C)CC(C)(C)C2)CCOCC1 (stereo not given) do in these assays?
M1 ag: -7.8; M1 ag parental: 0.1; M1 antag: 9.8; CHO-K1 Ca antag: -4.6; M1 PAM: -17.1; CHO-K1 Ca PAM: 3.9

What do the screens show for `Cc1cc(-c2ccc(C)c(S(=O)(=O)NCC3CCN(Cc4cccc(F)c4)CC3)c2)on1`?
M1 ag: -2.3; M1 ag parental: 7.7; M1 antag: 19.6; CHO-K1 Ca antag: 0.7; M1 PAM: -15.2; CHO-K1 Ca PAM: -7.7

What do the screens show for `COc1ccc(-n2nnc3c(=O)n(CC(=O)N4CCCc5ccccc54)cnc32)cc1`?
M1 ag: -1.1; M1 ag parental: 0.3; M1 antag: 0.9; CHO-K1 Ca antag: 12.3; M1 PAM: -1.6; CHO-K1 Ca PAM: 3.0

How did CCOC(=O)C1CCCN(C(=O)c2cc(Cl)ccc2Cl)C1 (stereo not given) do in these assays?
M1 ag: 18.7*; M1 ag parental: 2.0; M1 antag: -4.6; CHO-K1 Ca antag: -32.7; M1 PAM: 1.7; CHO-K1 Ca PAM: 11.5

Results for CN1CCN(S(=O)(=O)c2ccc(NC(=O)Nc3cccc(Cl)c3)cc2)CC1 ?
M1 ag: -2.8; M1 ag parental: 3.6; M1 antag: 13.0; CHO-K1 Ca antag: 12.0; M1 PAM: 7.2; CHO-K1 Ca PAM: 18.3

What do the screens show for `COC(=O)c1ccc(/C=C/C(=O)OCC(=O)Nc2sccc2C(N)=O)cc1`?
M1 ag: 4.7; M1 ag parental: 16.2*; M1 antag: 47.1*; CHO-K1 Ca antag: 9.6; M1 PAM: -24.6; CHO-K1 Ca PAM: -17.4

What do the screens show for `CC(C)[C@H](NC(=O)[C@@H]1Cc2ccccc2CN1C(=O)OC(C)(C)C)C(=O)NCc1ccco1`?
M1 ag: -3.3; M1 ag parental: 0.3; M1 antag: -8.8; CHO-K1 Ca antag: -13.2; M1 PAM: 3.8; CHO-K1 Ca PAM: 10.2

Results for Brc1ccc2ncnc(Nc3cccc4ccccc34)c2c1 ?
M1 ag: 12.0; M1 ag parental: 19.4*; M1 antag: -4.8; CHO-K1 Ca antag: -11.9; M1 PAM: 2.5; CHO-K1 Ca PAM: 12.5

What do the screens show for `CCN1CCN(CCCN(Cc2ccco2)C(=S)Nc2cccc(Cl)c2C)CC1`?
M1 ag: -8.2; M1 ag parental: 0.0; M1 antag: 18.0; CHO-K1 Ca antag: -0.1; M1 PAM: -11.3; CHO-K1 Ca PAM: -6.1

What do the screens show for `O=C(NCCCSc1ccccc1)c1cc(Br)ccc1O`?
M1 ag: 1.9; M1 ag parental: 10.7; M1 antag: 30.8*; CHO-K1 Ca antag: 16.5; M1 PAM: -11.8; CHO-K1 Ca PAM: -1.6

Results for Cc1nc(CCNS(=O)(=O)c2cccnc2)cs1 ?
M1 ag: -2.7; M1 ag parental: 0.6; M1 antag: -21.8; CHO-K1 Ca antag: -10.4; M1 PAM: 0.5; CHO-K1 Ca PAM: -1.2

Results for CN1CCCN(C(=O)CC(c2ccccc2)c2ccccc2)CC1 ?
M1 ag: -12.2; M1 ag parental: 0.4; M1 antag: 99.4*; CHO-K1 Ca antag: 1.9; M1 PAM: -31.2; CHO-K1 Ca PAM: 0.1

What do the screens show for `C/C(=N\NC(=O)Cc1ccccc1)c1ccc(Cl)s1`?
M1 ag: -0.7; M1 ag parental: 0.8; M1 antag: -15.6; CHO-K1 Ca antag: 4.9; M1 PAM: 14.2; CHO-K1 Ca PAM: 8.8

How did O=C(c1ccc(-c2nc3ccccc3s2)o1)N1CCN(c2ccccc2O)CC1 do in these assays?
M1 ag: -3.3; M1 ag parental: 1.1; M1 antag: 11.2; CHO-K1 Ca antag: 30.1*; M1 PAM: -2.0; CHO-K1 Ca PAM: -8.6

What do the screens show for `Cn1c(=O)c2ncn(CC(=O)N/N=C/c3ccco3)c2n(C)c1=O`?
M1 ag: -3.3; M1 ag parental: -0.2; M1 antag: 1.2; CHO-K1 Ca antag: 9.0; M1 PAM: -4.5; CHO-K1 Ca PAM: -5.8

What do the screens show for `O=C(NC(=O)c1ccccc1)OCC1CCCN2CCCCC12` (stereo not given)?
M1 ag: -10.5; M1 ag parental: 0.1; M1 antag: -9.7; CHO-K1 Ca antag: 3.5; M1 PAM: 5.6; CHO-K1 Ca PAM: -12.6

How did C=CCNC(=O)/C(=C/c1cccc([N+](=O)[O-])c1)NC(=O)c1ccco1 do in these assays?
M1 ag: -3.6; M1 ag parental: 15.4*; M1 antag: -11.8; CHO-K1 Ca antag: 0.0; M1 PAM: 11.7; CHO-K1 Ca PAM: 18.8

Results for COCCNC(=S)N1CCN(Cc2ccc3c(c2)OCO3)CC1 ?
M1 ag: -3.7; M1 ag parental: -0.1; M1 antag: -29.9; CHO-K1 Ca antag: 14.4; M1 PAM: 14.5; CHO-K1 Ca PAM: -18.1
